Compound activity from PubChem.
OTUD3 block: inhibitors of human OTUD3 deubiquitinase; Q5T2D3; purified OTUD3, Ub-rhodamine fluorescence, 2 h; inhibition, % at 25 µM; 47,000 tested, 0.7% active
USP17 block: blocks human USP17 ubiquitin-rhodamine cleavage | A8MUK1 | purified USP17, Ub-rhodamine cleavage fluorescence, 3 h | inhibition, % at 50 µM | 47,000 tested, 6.5% active | AID 1645855
USP28 inh: human USP28 deubiquitinase inhibition; purified USP28, Ub-rhodamine cleavage fluorescence, 30 min; inhibition, % at 25 µM; 47,000 tested, 3% active; AID 1645857
USP30 inh: human USP30 deubiquitinase inhibition; Q70CQ3; purified USP30, Ub-rhodamine cleavage fluorescence; 47,000 tested, 5.3% active; inhibition, % at 25 µM
Target sequence (Q70CQ3 whole entry, looked up): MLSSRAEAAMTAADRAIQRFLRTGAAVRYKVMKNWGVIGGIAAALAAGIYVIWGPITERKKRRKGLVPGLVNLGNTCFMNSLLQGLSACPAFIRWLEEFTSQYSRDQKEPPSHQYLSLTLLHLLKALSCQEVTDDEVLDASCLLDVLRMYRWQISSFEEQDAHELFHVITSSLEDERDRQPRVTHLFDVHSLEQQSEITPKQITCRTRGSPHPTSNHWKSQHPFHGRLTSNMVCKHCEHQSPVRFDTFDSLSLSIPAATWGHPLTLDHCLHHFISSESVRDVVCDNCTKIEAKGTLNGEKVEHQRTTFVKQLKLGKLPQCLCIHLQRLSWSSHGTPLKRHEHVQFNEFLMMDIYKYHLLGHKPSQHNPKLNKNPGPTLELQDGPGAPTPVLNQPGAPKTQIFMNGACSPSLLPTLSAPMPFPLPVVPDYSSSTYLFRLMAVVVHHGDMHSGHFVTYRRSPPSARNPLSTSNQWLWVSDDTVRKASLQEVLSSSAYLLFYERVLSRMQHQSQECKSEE
Starred values were filed as active, the others as inactive; i = inactive; . = not tested or not shown. Compounds with a hit are over-represented: about 11% of the library has one in this group of screens. Cut-off read from the data, not from the text of the source: active = inhibition above about 30%; inactive = the rest.

SMILES | OTUD3 block | USP17 block | USP28 inh | USP30 inh
O=C(Cn1c(=O)c2sccc2n(CC(=O)NCCC2=CCCCC2)c1=O)NCc1ccccc1Cl | 2 | 48* | . | .
O=C(COc1ncnc2scc(-c3ccccc3)c12)Nc1cc(C(F)(F)F)ccc1Cl | -7 | -22 | -20 | -79
N#Cc1cccc(NC(=O)Cn2cccc2-c2nc(-c3ccccc3)no2)c1 | 18 | 31* | 17 | 13
CC(C)Cn1c(=O)c2sccc2n2c(CCC(=O)NCCc3ccccc3)nnc12 | -3 | -2 | -4 | -6
COc1ccccc1OCC(=O)Nc1cccc(N2CCCS2(=O)=O)c1 | -13 | -32 | -11 | -27
Cc1cnc(C(=O)N2CCCC(c3ncc(Cc4ccc(F)cc4)o3)C2)cn1 (stereo not drawn) | 10 | 6 | 14 | 31*
CSc1cccc(NC(=O)c2cc(-c3cccnc3)n[nH]2)c1 | 0 | 79* | 53* | 65*
CN(C)S(=O)(=O)c1ccc(S(=O)(=O)NCCc2ccc3c(c2)OCO3)cc1 | 12 | 16 | 19 | 45*
COc1ccc(S(=O)(=O)c2cnc3ccc(Cl)cc3c2NCc2ccccc2)cc1 | -1 | 2 | 4 | 30*
Nc1nccc(/C=C/c2c(Cl)cccc2Cl)n1 | -14 | 31* | 10 | -8
COc1cccc(C(=O)N2CCN(c3ccc(CN4CCC(N(C)C)CC4)cn3)CC2)c1C | 9 | 6 | 7 | 0
O=C(Nc1ccccc1)N1CCCC2(CCCN2C(=O)CCc2ccccc2)C1 (stereo not drawn) | 19 | 12 | 16 | 9
O=C(NNS(=O)(=O)c1ccc(F)cc1)C1CCN(S(=O)(=O)c2ccccc2)CC1 | 7 | 7 | 31* | 17
Nc1c(-c2ccccc2)nc2ccccn12 | 9 | 1 | 6 | 20
CCN(CC(=O)Nc1ccc(C(C)=O)cc1)Cc1nc2cc(OC)c(OC)cc2c(=O)[nH]1 | -5 | -8 | -10 | -13
CC1=C(C(=O)c2ccc(Cl)cc2)C(c2ccc(C(C)C)cc2)NC(=O)N1 (stereo not drawn) | -20 | 32* | 0 | -106
N#Cc1sc2ccccc2c1OCc1ccc([N+](=O)[O-])cc1 | 2 | 25 | . | .
Cc1cccc(NC(=O)CSc2ccc(-c3nc(C)no3)cn2)c1 | -12 | -14 | -22 | -81
Cc1ccccc1-c1cc(C(=O)Nc2ccc(Br)c(Br)c2)c2ccccc2n1 | -6 | -9 | -2 | -25
O=c1ccc(-c2noc(CCc3c[nH]c4ccccc34)n2)c[nH]1 | -25 | -28 | 42* | -93
CN(C)c1nc2c(cc1C(=O)N1CCCC1)CCN(Cc1cccnc1)CC2 | -41 | -43 | -40 | -225
O=C1c2[nH]nc(-c3ccccc3O)c2C(c2ccc(F)cc2)N1Cc1ccco1 (stereo not drawn) | 13 | 39* | 52* | 52*
COC(=O)c1ccc(C(=O)N2CCN(C(=O)c3cnn4ccccc34)CC2)cc1 | 11 | 3 | 10 | 19
Cc1ccc2c(=O)c(C(=O)Nc3ccc(F)cc3)cn(CC(=O)NC3CCCC3)c2n1 | -7 | . | -18 | -47
O=C(NCc1ccccc1)Nc1cccc2ccccc12 | 3 | 84* | 19 | -5
SMILES | OTUD3 block | USP17 block | USP28 inh | USP30 inh
Cc1ccc(C2c3c(-c4ccccc4O)n[nH]c3C(=O)N2Cc2ccco2)cc1 (stereo not drawn) | -3 | 44* | 65* | 46*
COc1ccc(-c2noc(CC(=O)Nc3cccc(C#N)c3)n2)cc1 | 0 | 39* | 0 | 18
O=C(Nc1cc(F)c2nc(N3CCOCC3)ccc2c1)C1CCCCC1 | -4 | 22 | -8 | -38
O=C(Nc1ccc(S(=O)(=O)N2CCOCC2)cc1)c1oc(=O)c2ccccc2c1-c1ccccc1 | -1 | 37* | 0 | 34*
COC1C(CO)O[C@@H](O[C@H](C[C@@]2(C)[C@H](C)CCC(=O)[C@@H]2C)/C(C)=C/Cc2c(O)c(Cl)c(C)c(C=O)c2O)C(O)C1O (stereo partly drawn) | 3 | 11 | 4 | 27
COc1ccccc1CNC(=O)c1ccc2c(c1)CCCN2S(C)(=O)=O | 8 | 5 | 10 | 19
CCN1[C@H]2CCN(C(=O)c3ccc[nH]3)CC[C@@H]2Oc2ccccc2S1(=O)=O | -8 | 0 | -1 | -5
CCCCn1cnc2c(-c3ccccc3)cn(CC(N)=O)c2c1=O | 0 | 1 | -4 | -5
CC(=O)N1CCCC(c2cc(-c3ccn[nH]3)nc(C)n2)C1 (stereo not drawn) | 2 | 0 | -1 | -1
Cc1ccc(N2C(=O)N(CC(=O)Nc3ccc4c(c3)OCCO4)C(=O)C2C)cc1 (stereo not drawn) | 5 | 0 | 29 | 8
O=C(NCc1csc(-c2ccccc2)n1)c1ccccc1F | 10 | 7 | 19 | 3
COc1ccccc1C(=O)NCC(=O)OCc1ccc(F)cc1 | -9 | -21 | . | .
CCN1C(=O)c2cc(NC(=O)c3ccc(F)cc3)ccc2Oc2ccccc21 | 14 | 14 | 45* | 23
Cc1ccc(-n2cc3c(N4CCCC(C(=O)NCC5CCCCC5)C4)ncnc3n2)cc1 (stereo not drawn) | -9 | 60* | 10 | 39*
COc1ccc(CC(=O)NCc2ccc3c(c2)cc(C)n3C)cc1OC | -47 | -31 | -56 | -213
CC(=O)N1CCCC(c2nc(N3CCOCC3)ncc2-c2cccnc2)C1 (stereo not drawn) | 18 | 23 | 24 | 37*
CC(C)(C)c1ccc(S(=O)(=O)Nc2ccc(Cc3ccncc3)cc2)cc1 | -9 | -5 | 2 | 36*
COc1ccc(-n2ncc3c2NC(=O)CC32C(=O)Nc3ccccc32)cc1 (stereo not drawn) | -8 | 3 | 2 | 3
CCC(C)c1ccc(N(C(=O)c2ccco2)C(C(=O)NC2CCCC2)c2ccc(N3CCOCC3)cc2)cc1 (stereo not drawn) | -2 | 12 | 10 | 48*
COc1ccc(N2C(=O)[C@@H]3Cc4c([nH]c5ccccc45)C(C)(C)N3C2=O)c(OC)c1 | -12 | 47* | -21 | -22
COc1ccc(NC(=O)C2c3ccccc3C(=O)N(C3CCCC3)C2c2cccs2)cc1OC (stereo not drawn) | 17 | 56* | 26 | 16
CNC(=O)N1CC[C@@H]2CN(Cc3cccnc3)S(=O)(=O)[C@@H]2CC1 | 2 | -18 | 0 | 7
CCc1nnc(NC(=O)Cn2ncc3c(=O)oc4ccc(C)cc4c32)s1 | 3 | 31* | 9 | 23
Cn1c(SCc2ccccc2)nnc1-c1csc(-c2ccccc2)n1 | 24 | 38* | 41* | 53*
Cc1ccc(NC(=O)CSc2nc(C)nc3c2oc2ccccc23)c(C)c1 | 8 | 26 | 8 | 32*
COc1c(C)cnc2c1c(=O)n(CC(=O)NCc1ccc3c(c1)OCO3)c(=O)n2C | 23 | 22 | 5 | 36*
O=C(c1ccncc1)N1CCC2(CC1)CC1(CO2)Nc2ccccc2-n2cccc21 (stereo not drawn) | -9 | 38* | -1 | -79
Cc1c(C)n(Cc2ccncc2)c2ncnc(NCc3ccccc3)c12 | -7 | -22 | 5 | -32
CCc1noc(-c2ccc(-n3cnc(C(=O)N4CCCCCC4)c3)nc2)n1 | 10 | 13 | 7 | 23
